In PubChem BioAssay:
Active and inactive are the calls of the source. Unless noted, how the calls were made is not given here.

How the values were obtained:
[1] = compounds binding Alexa647 anti-His antibody – biochemical, small-molecule microarray, 635 nm fluorescence, artefact control for SMM control protein annotation, primary screen (AID 1128); conditions: higher = more signal;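 further: score merges feature fluorescence with signal-to-noise for each printed compound spot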
[2] = system: Human papillomavirus type 1a E7 protein (residues 1-88); assay: HPV1a E7 small-molecule binders, primary screen, biochemical, small-molecule microarray, residues 1-88, 635 nm (AID 1129); conditions: small-molecule microarray binding, fluorescence 635 nm; higher = more signal
[3] = target: Focal adhesion kinase 1 (Homo sapiens) (UniProt Q05397); assay: PTK2 protein binding on printed compound slides – biochemical, small-molecule microarray, 635/667 nm fluorescence, BSA, DTT, primary screen (AID 1130); conditions: 635 nm fluorescence, higher = more signal;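 further: composite of spot emission at 667 nm and signal to noise over triplicate slides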
[4] = system: Fibrinogen (Alexa647-labelled); assay: Alexa647-fibrinogen binding to printed small molecules – biochemical, small-molecule microarray, 635/667 nm fluorescence, artefact control for SMM control-protein annotation, profiling panel (AID 1131); conditions: fibrinogen-A647 binding fluorescence, higher = more signal;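 further: z-score merges 667 nm fluorescence with per-spot signal-to-noise over triplicate slides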
[5] = target: Follistatin (Homo sapiens) (UniProt P19883); assay: FST protein binding to printed compounds – biochemical, small-molecule microarray, 635/667 nm fluorescence, primary screen (AID 1132); conditions: 635 nm fluorescence, higher = more signal
[6] = target: Fibroblast growth factor 2 (Homo sapiens) (UniProt P09038); assay: basic fibroblast growth factor binding to printed compounds – biochemical, small-molecule microarray, 635/667 nm fluorescence, primary screen (AID 1133); conditions: FGF2, fluorescence 635/667, higher = more signal
[7] = JC-1 mitochondrial potential readout, lung cancer cells – cell-based, A549, JC-1 fluorescence, basal, 24 h, 100 nL, profiling panel (AID 1138); conditions: higher = more signal;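 further: A549 lung adenocarcinoma cells under basal conditions with no added stimulus; test concentration not given here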
Lefty1 = Lefty1 protein binding to printed compounds – biochemical, small-molecule microarray, 635/667 nm fluorescence, primary screen (AID 1139); conditions: fluorescence 635/667, higher = more signal
[8] = system: wheat germ agglutinin (Triticum aestivum), Alexa647-labelled; assay: Alexa647-WGA lectin binding to printed small molecules – biochemical, small-molecule microarray, 635/667 nm fluorescence, artefact control for SMM control-protein annotation, profiling panel (AID 1140); conditions: WGA-A647 binding, 635 nm fluorescence, higher = more signal;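 further: score merges 667 nm feature emission with signal to noise over triplicate slides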
[9] = target: Luciferin 4-monooxygenase (Photinus pyralis) (UniProt P08659); assay: inhibition of purified Photinus pyralis luciferase – biochemical, luminescence, purified enzyme, 2006 set, primary screen (AID 1141); conditions: purified firefly luciferase, SteadyGlo luminescence, 30 min; higher = more signal, called active from +8 up or from −8 down;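 further: cell-free assay with purified firefly luciferase at 100 ng per well in PBS; test concentration not given here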
[10] = system: Wnt5a (protein binding on small-molecule microarray); assay: small molecules binding Wnt5a protein – biophysical, small-molecule microarray, 635/667 nm fluorescence, primary screen (AID 1142); conditions: 635 nm fluorescence, higher = more signal;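 further: fluorescence read at 667 nm with signal to noise per printed feature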
[11] = ATP-based viability of Huh7 replicon cells – cell-based, CellTiter-Glo luminescence, basal, 48 h, cytotoxicity control for HCV replication inhibitor project, primary screen (AID 1143); conditions: higher = more signal, called active from +8 up or from −8 down;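 further: Huh7 hepatoma cells carrying a hepatitis C replication reporter with no stimulus; test concentration not given here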
[12] = Pseudomonas biofilm growth suppression – PAO1 strain, BacTiter-Glo luminescence, LB-PBS, primary screen (AID 1144); conditions: P. aeruginosa PAO1 biofilm, 12 h, higher = more signal
[13] = basal CRE-LacZ reporter activity in PC12 – cell-based, unstimulated, primary screen (AID 1145); conditions: no forskolin, luminescence, 4.5 h, higher = more signal, called active from +8 up or from −8 down
[14] = forskolin-driven CRE-LacZ activity in PC12 – cell-based, CRE-LacZ reporter, forskolin-stimulated, primary screen (AID 1146); conditions: luminescence, 4.5 h, higher = more signal, called active from +8 up or from −8 down;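 further: PC12 cells with 6xCRE LacZ reporter stimulated by forskolin 10 µM; beta-galactosidase reporter signal reflecting CREB driven transcription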
[15] = target: Streptavidin (Streptomyces avidinii) (UniProt P22629); assay: compounds binding control protein streptavidin – biophysical, small-molecule microarray, 635/667 nm fluorescence, artefact control for SMM compound annotation, primary screen (AID 1147); conditions: higher = more signal;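 further: signal reflects streptavidin binding to arrayed compounds as a control protein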
[16] = probe aInhba binding on compound microarray – biochemical, small-molecule microarray, 635/667 nm fluorescence, primary screen (AID 1148); conditions: higher = more signal;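 further: score merges 667nm spot fluorescence with signal-to-noise for antibody binding to printed compounds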
Torsin-1A (Homo sapiens) [17] = target: Torsin-1A (Homo sapiens) (UniProt O14656); assay: TOR1A wild-type binding on microarray – cell lysate, small-molecule microarray, lysate, 635/667 nm, primary screen (AID 1149); conditions: COS7 hTOR1A-WT lysate, 635 nm fluorescence, higher = more signal
Torsin-1A (Homo sapiens) [18] = target: Torsin-1A (Homo sapiens) (UniProt O14656); assay: torsin A mutant lysate binding on microarrays – cell lysate, small-molecule microarray, COS7 lysate, 635/667 nm fluorescence, primary screen (AID 1150); conditions: COS7 hTOR1A mutant lysate, 635 nm fluorescence, higher = more signal;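 further: score pools 667 nm emission and signal to noise measuring lysate protein binding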
[19] = system: Sonic hedgehog protein (Shh); assay: Sonic hedgehog microarray binding compounds – biochemical, small-molecule microarray, 635/667 nm fluorescence, primary screen (AID 1151); conditions: 635 nm fluorescence, higher = more signal;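 further: Shh protein binding to compounds spotted on small-molecule microarray slides; score combines spot fluorescence intensity with signal-to-noise across triplicate slides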

Sequence of Focal adhesion kinase 1 (Homo sapiens) (Q05397 whole entry, looked up): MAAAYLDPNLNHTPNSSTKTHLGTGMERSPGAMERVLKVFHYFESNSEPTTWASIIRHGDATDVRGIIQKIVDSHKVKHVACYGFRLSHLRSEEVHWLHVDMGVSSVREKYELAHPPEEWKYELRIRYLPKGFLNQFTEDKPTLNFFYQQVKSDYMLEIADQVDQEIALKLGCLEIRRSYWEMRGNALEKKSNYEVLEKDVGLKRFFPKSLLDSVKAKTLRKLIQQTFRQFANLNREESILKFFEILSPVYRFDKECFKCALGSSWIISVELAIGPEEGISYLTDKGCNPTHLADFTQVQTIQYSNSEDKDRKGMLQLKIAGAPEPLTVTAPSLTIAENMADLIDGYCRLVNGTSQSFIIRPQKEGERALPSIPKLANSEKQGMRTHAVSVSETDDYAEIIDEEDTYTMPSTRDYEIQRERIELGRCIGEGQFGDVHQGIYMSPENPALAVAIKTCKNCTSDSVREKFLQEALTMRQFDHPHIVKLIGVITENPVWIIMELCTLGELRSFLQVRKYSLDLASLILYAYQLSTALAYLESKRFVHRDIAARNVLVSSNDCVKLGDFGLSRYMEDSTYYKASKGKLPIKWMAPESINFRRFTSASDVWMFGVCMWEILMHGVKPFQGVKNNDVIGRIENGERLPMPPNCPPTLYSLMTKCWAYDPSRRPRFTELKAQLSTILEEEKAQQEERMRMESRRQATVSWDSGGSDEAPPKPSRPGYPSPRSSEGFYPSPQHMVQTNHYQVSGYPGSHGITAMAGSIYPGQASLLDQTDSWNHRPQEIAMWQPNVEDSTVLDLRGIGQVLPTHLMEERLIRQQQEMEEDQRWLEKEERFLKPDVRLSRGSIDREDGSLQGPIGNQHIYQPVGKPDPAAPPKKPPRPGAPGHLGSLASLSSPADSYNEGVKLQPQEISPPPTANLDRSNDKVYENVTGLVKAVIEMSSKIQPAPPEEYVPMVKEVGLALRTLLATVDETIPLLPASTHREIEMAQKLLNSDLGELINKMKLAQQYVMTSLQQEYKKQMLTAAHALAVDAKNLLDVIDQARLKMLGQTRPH
Sequence of Streptavidin (Streptomyces avidinii) (P22629 whole entry, looked up): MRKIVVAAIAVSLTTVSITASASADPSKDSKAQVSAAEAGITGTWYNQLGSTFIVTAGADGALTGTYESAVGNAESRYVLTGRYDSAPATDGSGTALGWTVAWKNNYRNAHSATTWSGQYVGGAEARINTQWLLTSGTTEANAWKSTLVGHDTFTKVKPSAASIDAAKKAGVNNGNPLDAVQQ
Sequence of Fibroblast growth factor 2 (Homo sapiens) (P09038 whole entry, looked up): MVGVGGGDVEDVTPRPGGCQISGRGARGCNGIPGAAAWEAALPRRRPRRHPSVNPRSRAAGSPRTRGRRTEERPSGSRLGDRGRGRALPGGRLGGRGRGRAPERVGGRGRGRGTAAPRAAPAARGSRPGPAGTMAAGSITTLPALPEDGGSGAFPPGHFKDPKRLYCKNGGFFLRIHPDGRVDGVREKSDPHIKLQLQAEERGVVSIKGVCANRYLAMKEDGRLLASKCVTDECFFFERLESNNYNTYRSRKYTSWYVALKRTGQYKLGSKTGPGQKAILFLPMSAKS
Sequence of Torsin-1A (Homo sapiens) (O14656 whole entry, looked up): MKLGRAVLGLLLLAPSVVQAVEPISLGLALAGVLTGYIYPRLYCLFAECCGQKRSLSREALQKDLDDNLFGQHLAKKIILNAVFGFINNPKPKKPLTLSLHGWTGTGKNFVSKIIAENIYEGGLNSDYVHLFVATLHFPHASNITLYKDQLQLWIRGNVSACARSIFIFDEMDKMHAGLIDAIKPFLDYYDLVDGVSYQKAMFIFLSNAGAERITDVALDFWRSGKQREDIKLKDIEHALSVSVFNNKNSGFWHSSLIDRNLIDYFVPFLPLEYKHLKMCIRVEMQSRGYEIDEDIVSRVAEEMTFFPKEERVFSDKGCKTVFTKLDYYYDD
Sequence of Follistatin (Homo sapiens) (P19883 whole entry, looked up): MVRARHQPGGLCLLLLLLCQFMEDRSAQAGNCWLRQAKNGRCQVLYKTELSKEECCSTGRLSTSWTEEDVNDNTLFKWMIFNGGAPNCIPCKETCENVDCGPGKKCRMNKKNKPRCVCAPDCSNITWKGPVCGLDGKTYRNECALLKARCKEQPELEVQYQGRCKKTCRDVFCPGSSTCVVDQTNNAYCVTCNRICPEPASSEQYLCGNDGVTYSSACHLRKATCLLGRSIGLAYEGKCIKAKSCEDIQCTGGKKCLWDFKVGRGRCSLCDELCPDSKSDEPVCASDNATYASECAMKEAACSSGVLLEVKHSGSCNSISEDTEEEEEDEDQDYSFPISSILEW
Sequence of Luciferin 4-monooxygenase (Photinus pyralis) (P08659 whole entry, looked up): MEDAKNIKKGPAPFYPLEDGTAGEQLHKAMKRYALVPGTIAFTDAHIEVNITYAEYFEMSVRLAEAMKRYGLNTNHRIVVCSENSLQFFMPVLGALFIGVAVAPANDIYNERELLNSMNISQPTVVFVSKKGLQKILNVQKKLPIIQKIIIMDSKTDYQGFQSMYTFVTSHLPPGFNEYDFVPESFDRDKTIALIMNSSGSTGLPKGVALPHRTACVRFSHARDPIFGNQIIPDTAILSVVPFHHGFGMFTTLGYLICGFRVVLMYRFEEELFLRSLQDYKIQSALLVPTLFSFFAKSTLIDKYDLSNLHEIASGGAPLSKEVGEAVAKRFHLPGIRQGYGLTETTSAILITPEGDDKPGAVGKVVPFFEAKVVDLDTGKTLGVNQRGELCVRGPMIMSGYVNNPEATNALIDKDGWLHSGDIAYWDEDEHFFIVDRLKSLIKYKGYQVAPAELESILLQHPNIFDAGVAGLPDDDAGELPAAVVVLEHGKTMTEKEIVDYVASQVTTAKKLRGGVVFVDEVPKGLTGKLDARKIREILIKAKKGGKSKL

| SMILES | composite z-score [1] | composite z-score [2] | composite z-score [3] | composite z-score [4] | composite z-score [5] | composite z-score [6] | z-score [7] | composite z-score (Lefty1) | composite z-score [8] | z-score [9] | composite z-score [10] | z-score [11] | z-score [12] | z-score [13] | z-score [14] | composite z-score [15] | composite z-score [16] | composite z-score (Torsin-1A (Homo sapiens) [17]) | composite z-score (Torsin-1A (Homo sapiens) [18]) | composite z-score [19] |
| --- | --- | --- | --- | --- | --- | --- | --- | --- | --- | --- | --- | --- | --- | --- | --- | --- | --- | --- | --- | --- |
| O=C(NCC(O)CO)[C@@]1(Cc2ccccc2)COC(c2ccc(OCCCO)cc2)=N1 (stereo not given in full) | 0.0139 | 0.0528 | 0.216 | 0.531 | -0.453 | 0.0393 | -0.165 | -0.743 | 0.488 | 0.37 (inactive) | 0.0149 | -0.0858 (inactive) | 0.741 (inactive) | 0.895 (inactive) | -0.18 (inactive) | -0.131 | 0.124 | -0.0598 | 0.0184 | -0.342 |
| C=CCNC(=O)[C@@H]1[C@H]2C(=O)O[C@H](c3ccccc3)[C@H](c3ccccc3)N2[C@H](c2ccccc2OCCO)[C@@]12C(=O)N(C(=O)OCCOC)c1ccc(C#CCC(C(=O)OC)C(=O)OC)cc12 | 1.39 | 1.23 | 1.25 | 0.896 | 1.04 | 1.42 | -0.453 | 1.11 | 1.12 | 0.112 (inactive) | 0.978 | -5.68 (inactive) | 0.0376 (inactive) | -0.195 (inactive) | -0.569 (inactive) | 1.63 | 0.86 | 0.612 | 1.56 | 2.04 |
| C=C(CCCC)/C(=C/C[C@@H](OC(=O)c1ccncc1)c1ccc(CO)o1)c1cc(C(=O)OC)ccc1OC | 1.94 | 1.23 | 0.129 | 0.889 | 1.16 | 0.622 | -0.108 | 1.57 | 1.18 | -3.31 (inactive) | 0.079 | -0.605 (inactive) | 0.363 (inactive) | 6.18 (inactive) | 4.24 (inactive) | 0.707 | 0.027 | 0.394 | 1.23 | 1.97 |
| COCCOC(=O)N1C(=O)[C@@]2(c3cc(C#CC4(O)CCCCCC4)ccc31)[C@H](c1ccc(O)cc1)N1[C@H](c3ccccc3)[C@H](c3ccccc3)OC(=O)[C@H]1[C@@H]2C(=O)N1CCc2cc(OC)c(OC)cc2C1 | -0.083 | -0.183 | 0.462 | -1.69 | -0.792 | -0.505 | -0.506 | -0.625 | 0.663 | 0.503 (inactive) | -0.445 | -2.45 (inactive) | -1.73 (inactive) | -1.7 (inactive) | -0.805 (inactive) | -1.33 | -0.176 | -0.576 | -0.0551 | -0.649 |
| CN1C(=O)C2C=CC(C(O)c3ccc(Br)cc3)N(Nc3ccccc3)C2C1=O (stereo not given) | -0.233 | -0.426 | 0.1 | -0.23 | -1.12 | -1.22 | -0.101 | -1.33 | 0.387 | -1.11 (inactive) | -0.323 | 1.06 (inactive) | -0.595 (inactive) | 1.6 (inactive) | 0.127 (inactive) | -0.524 | -0.0523 | 0.24 | 0.828 | -1.09 |
| C[C@H]1C2[C@H](Cc3ccccc3)NC(=O)[C@]23C(=O)N[C@H](Cc2ccccc2)C(=O)N[C@H](Cc2ccccc2)C(=O)NC/C=C/CCC/C=C/C3[C@@H]2O[C@]12C (stereo not given in full) | 0.896 | 1.18 | 0.0256 | 0.304 | 1.08 | 0.519 | -0.256 | 1.56 | 0.756 | -3.27 (inactive) | 0.127 | -2 (inactive) | 0.612 (inactive) | 1.3 (inactive) | -0.696 (inactive) | -0.224 | -0.149 | 0.299 | 0.225 | 0.843 |
| CCCNC(=O)[C@@]1(C)c2ccccc2C(=O)N(Cc2cc(F)cc(C(F)(F)F)c2)[C@H]1c1ccc(CO)cc1 | 0.858 | -0.331 | -0.527 | -1.73 | -0.839 | -0.812 | -0.394 | -0.662 | 0.932 | 0.942 (inactive) | -0.283 | -3.38 (inactive) | -1.09 (inactive) | 0.208 (inactive) | -0.173 (inactive) | -0.767 | -0.175 | -2.08 | 0.779 | 0.011 |
| [N-]=[N+]=NCc1ccccc1C[C@]1(C(=O)NCc2ccccc2)COC(c2ccc(OCCCO)cc2)=N1 | 0.519 | 1.16 | 1.11 | 0.948 | 0.101 | 0.661 | -0.221 | -0.0991 | 0.762 | -0.169 (inactive) | -0.0113 | -5.27 (inactive) | 0.664 (inactive) | 1.72 (inactive) | 0.232 (inactive) | 0.469 | 0.0301 | -0.328 | 0.784 | -1.13 |
| O=c1cccc(-c2cccc3ccccc23)o1 | 0.874 | 1.2 | 1.35 | 0.708 | 0.26 | -0.32 | 0.316 | -0.789 | 0.8 | 1.52 (inactive) | -0.0859 | -0.779 (inactive) | -0.469 (inactive) | 0.182 (inactive) | 0.092 (inactive) | 0.112 | -0.0471 | 0.272 | -0.0514 | -0.343 |
| O=C1O[C@@H](c2ccccc2)[C@@H](c2ccccc2)N2[C@@H](c3ccccc3OCCO)[C@]3(C(=O)Nc4ccc(C#CC5(O)CCCCCC5)cc43)[C@@H](C(=O)NC[C@H](O)c3ccccc3)[C@H]12 | 1.82 | 1.2 | 1.03 | -0.51 | 1.17 | 0.106 | -1.15 | 1.54 | 1.21 | -0.215 (inactive) | 0.602 | -6.25 (inactive) | 0.813 (inactive) | 0.0776 (inactive) | 1.12 (inactive) | 0.329 | 1.09 | -0.179 | 0.251 | 2.17 |
